Results published in PubChem BioAssay (NCATS).
Inconclusive results are not listed. Active and inactive are the calls of the source. Unless noted, calls follow the shape of the dose curve; as a rule, active = well fitted curve in the direction sought with a large enough effect; inconclusive = small, poorly fitted or top-dose-only effect, or another doubt; inactive = no such curve, though single readings can be large; an effect the other way counts as inactive or inconclusive.

Columns and labels:
[1] = Dual reporter qHTS for agonist of Pregnane X Receptor (hPXR) against the NCATS DSHEA and TCM libraries: Fluorescence readout (AID 1920058); conditions: PXR dual reporter cells; series mostly up to 40 µM; also: 0% is about no effect
Outline: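 Measures viability of the PXR reporter HepG2 line by protease-substrate fluorescence (405/540 nm), taken 1 h after CellTiter-Fluor addition. Substances are tested as concentration series over a ~24 h exposure, with rifampicin as agonist control.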

[2] = biological target: Nuclear receptor subfamily 1 group I member 2 (Homo sapiens) (UniProt O75469); test: Dual reporter qHTS for agonist of Pregnane X Receptor (hPXR) against the NCATS DSHEA and TCM libraries: Luminescence readout (AID 1920059); conditions: hPXR dual reporter cells, luciferase luminescence agonist; series mostly up to 40 µM; also: 0% is about no effect
Nuclear receptor subfamily 1 group I member 2 (Homo sapiens), sequence (O75469 whole entry, looked up): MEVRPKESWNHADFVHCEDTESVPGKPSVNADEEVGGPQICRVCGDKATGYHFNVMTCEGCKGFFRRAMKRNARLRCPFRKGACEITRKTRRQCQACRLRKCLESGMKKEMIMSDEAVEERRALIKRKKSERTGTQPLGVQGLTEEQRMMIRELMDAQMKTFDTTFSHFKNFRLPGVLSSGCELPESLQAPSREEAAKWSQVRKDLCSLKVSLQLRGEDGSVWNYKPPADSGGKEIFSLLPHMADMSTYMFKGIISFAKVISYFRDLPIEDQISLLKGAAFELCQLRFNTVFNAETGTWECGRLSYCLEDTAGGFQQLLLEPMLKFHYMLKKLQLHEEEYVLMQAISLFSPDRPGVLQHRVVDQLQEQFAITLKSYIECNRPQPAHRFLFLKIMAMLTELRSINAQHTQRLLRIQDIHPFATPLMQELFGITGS
Outline: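 hPXR-Luc HepG2 cells, 2000/well in 5% charcoal-stripped FBS medium, attached 5 h, then exposed 24 h at 37C to compounds. Viability by CellTiter-Fluor, then luciferase luminescence with ONE-Glo.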

[3] = biological target: Nuclear receptor subfamily 1 group I member 2 (Homo sapiens) (UniProt O75469); test: Dual reporter qHTS for antagonist of Pregnane X Receptor (hPXR) against the NCATS DSHEA and TCM libraries: Luminescence Readout (AID 1920060); conditions: hPXR dual reporter cells, luciferase luminescence, antagonist mode; series mostly up to 40 µM; also: 0% is about no effect
Outline: (§1)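 Rifampicin-stimulated (2 uM final) hPXR-luciferase HepG2 cells were treated for 24 h with DSNP/TCM substances. Viability came from CellTiter-Fluor fluorescence, reporter activity from ONE-Glo luminescence.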

[4] = Dual reporter qHTS for antagonist of Pregnane X Receptor (hPXR) against the NCATS DSHEA and TCM libraries: Fluorescence Readout (AID 1920061); conditions: PXR dual reporter cells, antagonist mode; series mostly up to 40 µM; also: 0% is about no effect
Outline: as §1

[5] = qHTS profiling for inhibitors of Plasmodium falciparum proliferation (AID 504749);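 also: 0% = DMSO vehicle and full inhibition = artemisinin control; nearly all actives have a fitted effect of over 60% in size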; conditions: P. falciparum in erythrocytes, SYBR Green DNA, 72 h, at 28.7 µM (top of the series)
Outline: (§2)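 Readout was DNA-dye fluorescence from lysed cultures, ex 485/em 535 nm. Parasitized red cells had grown 72 h with compound; data scaled between 0.29 uM artemisinin and DMSO wells and corrected using vehicle-only plates.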

[6] = test system: AA1029; test: as above; conditions: P. falciparum in erythrocytes, SYBR Green DNA, 72 h; series mostly up to 28.7 µM
Outline: as §2

[7] = test system: AS120; test: as above; conditions: P. falciparum in erythrocytes, SYBR Green DNA, 72 h; series mostly up to 28.7 µM
Outline: as §2

[8] = test system: ATS189; test: as above; conditions: P. falciparum in erythrocytes, SYBR Green DNA, 72 h; series mostly up to 28.7 µM
Outline: as §2

[9] = test system: ATS95; test: as above; conditions: P. falciparum in erythrocytes, SYBR Green DNA, 72 h; series mostly up to 28.7 µM
Outline: as §2

[10] = test system: CP185; test: as above; conditions: P. falciparum in erythrocytes, SYBR Green DNA, 72 h; series mostly up to 28.7 µM
Outline: as §2

[11] = test system: CP192; test: as above; conditions: P. falciparum in erythrocytes, SYBR Green DNA, 72 h; series mostly up to 28.7 µM
Outline: as §2

[12] = test system: CP194; test: as above; conditions: P. falciparum in erythrocytes, SYBR Green DNA, 72 h; series mostly up to 28.7 µM
Outline: as §2

[13] = test system: CP201; test: as above; conditions: P. falciparum in erythrocytes, SYBR Green DNA, 72 h; series mostly up to 28.7 µM
Outline: as §2

[14] = test system: CP211; test: as above; conditions: P. falciparum in erythrocytes, SYBR Green DNA, 72 h; series mostly up to 28.7 µM
Outline: as §2

[15] = qHTS drug screen for cell cycle checkpoint inhibitors in PARPi-resistant BRCA-mutant ovarian cancer cell lines. (AID 1963452; calls by dose curve); conditions: PEO1/OlaR viability, CellTiter-Glo luminescence, 96 h, stronger effect = lower value
Outline: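 PEO1, PEO4 and PEO1/OlaR ovarian cancer cells, 600 per well, exposed 96 h at 37C to a dilution series. Viability read by CellTiter-Glo luminescence, normalized to DMSO and empty wells; activity summarized as Z-AUC.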

[16] = test system: 3D7; test: qHTS profiling for inhibitors of Plasmodium falciparum proliferation (AID 504749);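 also: 0% = DMSO vehicle and full inhibition = artemisinin control; nearly all actives have a fitted effect of over 60% in size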; conditions: P. falciparum in erythrocytes, SYBR Green DNA, 72 h; series mostly up to 28.7 µM
Outline: as §2

[17] = test system: 7G8; test: as above; conditions: P. falciparum in erythrocytes, SYBR Green DNA, 72 h; series mostly up to 28.7 µM
Outline: as §2

[18] = test system: C2A; test: as above; conditions: P. falciparum in erythrocytes, SYBR Green DNA, 72 h; series mostly up to 28.7 µM
Outline: as §2

[19] = test system: CP191; test: as above; conditions: P. falciparum in erythrocytes, SYBR Green DNA, 72 h; series mostly up to 28.7 µM
Outline: as §2

[20] = measured here: PEO1 parental Z-AUC

O=C(O)c1cc(O)c(O)c(O)c1
inactive: outcome [1] | outcome [2] | outcome [3] | outcome [4] | activity, negative = inhibition ([5]; parasite line A) -23.1% | activity, negative = inhibition ([5]; parasite line B) -29.8% | Potency [6] | Potency [7] | Potency [8] | Potency [9] | Potency [10] | Potency [11] | Potency [12] | Potency [13] | Potency [14]

CC1(C)[C@@H](O)CC[C@]2(C)[C@H]3C(=O)C=C4[C@@H]5C[C@@](C)(C(=O)O)CC[C@]5(C)CC[C@@]4(C)[C@]3(C)CC[C@@H]12
0.997: Z-AUC ([15]; measured here: PEO4 Z-AUC)
1.38: Z-AUC [15, 20]
inactive: Z-AUC [15] 0.796 | activity, negative = inhibition ([5]; parasite line A) -3.83% | activity, negative = inhibition ([5]; parasite line B) -0.325% | Potency [16] | Potency [17] | Potency [6] | Potency [7] | Potency [8] | Potency [9] | Potency [18] | Potency [10] | Potency [19] | Potency [11] | Potency [12] | Potency [13] | Potency [14]

O=C(O)[C@H](CC(=O)N1C[C@H]2CCCC[C@H]2C1)Cc1ccccc1
-0.735: Z-AUC [15, 20]
inactive: Z-AUC [15] -0.763 | activity, negative = inhibition ([5]; parasite line A) 9.74% | activity, negative = inhibition ([5]; parasite line B) 2.21% | Potency [16] | Potency [17] | Potency [6] | Potency [7] | Potency [8] | Potency [9] | Potency [18] | Potency [10] | Potency [19] | Potency [11] | Potency [12] | Potency [13] | Potency [14]
-0.83: Z-AUC ([15]; measured here: PEO4 Z-AUC)

C=CCc1cccc(/C=N/NC(=O)CN2CCN(Cc3ccccc3)CC2)c1O
inactive: Z-AUC [15] 0.78
0.857: Z-AUC [15, 20]
0.395: Z-AUC ([15]; measured here: PEO4 Z-AUC)

O=C(Nc1ccc2c(c1)CCN(Cc1ncn[nH]1)C2)c1ccccc1-c1ccc(C(F)(F)F)cc1
inactive: Z-AUC [15] -0.0591
-0.291: Z-AUC [15, 20]
0.47: Z-AUC ([15]; measured here: PEO4 Z-AUC)
